Only some compounds are listed: those with a hit (about 19% of all), similar ones and a draw of the others.
MARV entry inh: Marburg virus entry inhibition | Marburg virus pseudotyped entry inhibition, cell reporter | Potency, µM (titrated, usually from 37.8 µM), inactives show at the top dose activity change, negative = inhibition, actives largely listed as inhibitors | 300,000 compounds, 1.8% hits; calls by dose curve; tested in HEK293 cells; also: potency is read from the fitted curve at half-maximal effect; % is scaled to controls: 0 for no effect and ±100 for the full control effect
Pf growth 96h: P. falciparum growth inhibition at 96 hours. 320,000 compounds, 6.9% hits. Potency, µM (series often up to 28.7 µM), for inactives: at the top dose activity change, negative = inhibition, most hits filed as inhibitors. P. falciparum luciferase reporter growth, 96 h. AID 504834; also: potency is read from the fitted curve at half-maximal effect; % is scaled to controls: 0 for no effect and ±100 for the full control effect
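Compounds incubated with erythrocytes infected by luciferase-expressing P. falciparum (2% hematocrit, 0.05% parasitemia final) for 96 hours, 37 C in 5% CO2. Growth inhibition scored as decreased luciferase luminescence.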
Cycloheximide cs: affects cycloheximide protein synthesis inhibition readout, counter-screen; cell reporter, cycloheximide protein synthesis inhibition counterscreen; max response, %; 300,000 compounds, 12% hits; AID 2314; in the data active = max response mostly above about 13%, no sharp cut-off; inactive = mostly below about 14%; also: read at 38.3 µM for the half of the compounds with a filed dose; 0% is about no effect
Lassa entry inh: inhibitors of Lassa virus binding or cell entry | 300,000 compounds, 1.2% hits | Lassa virus pseudotype entry inhibition, cell reporter | Potency, µM (series often up to 37.9 µM), inactives show at the highest dose activity change, negative = inhibition, hits mostly inhibitors; calls by dose curve; tested in HEK293 cells; also: potency is read from the fitted curve at half-maximal effect; % is scaled to controls: 0 for no effect and ±100 for the full control effect; nearly all actives have a fitted effect of over 50% in size
Shiga toxin inh: Shiga toxin inhibition | Vero cells, Shiga toxin protein synthesis inhibition reporter | inhibition, % at 38.7 µM | 290,000 compounds, 9.2% hits | AID 2315; in the data active = inhibition mostly above about 28%, no sharp cut-off; inactive = mostly below about 43%; also: 0% is about no effect
Pf growth 48h: P. falciparum growth inhibition at 48 hours (one generation); AID 504832; 310,000 compounds, 5.9% hits; P. falciparum luciferase growth in erythrocytes, 48 h; Potency, µM (titrated, usually from 28.7 µM), for inactives: top-dose activity change, negative = inhibition, actives largely listed as inhibitors; also: potency is read from the fitted curve at half-maximal effect; % is scaled to controls: 0 for no effect and ±100 for the full control effect
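Luminescence readout; reporter = integrated firefly luciferase in P. falciparum. RBC culture at 2% hematocrit, 0.1% parasitemia final, 37 C/5% CO2; decreased signal taken as growth inhibition.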
* marks the source's active call; other numbers are inactive results; [ ] = another dose, or the depositor's remark. Unless noted, calls follow the shape of the dose curve; as a rule, active = well fitted inhibition curve with a large enough effect; inconclusive = small, poorly fitted or top-dose-only effect, or another doubt; inactive = no such curve, though single readings can be large or run the other way.

`Cc1nc(C)c(-c2csc(NCc3ccco3)n2)s1` gave MARV entry inh 14.8%, Pf growth 96h 6.8%, Cycloheximide cs 30.1*, Lassa entry inh 4.9%, Shiga toxin inh 159.5 and Pf growth 48h 25.9%.
Screening CN1/C(=C\C(=O)c2cncc(Br)c2)C(C)(C)c2ccccc21 returned MARV entry inh inconclusive, Pf growth 96h inconclusive, Cycloheximide cs 2.1, Lassa entry inh inconclusive, Shiga toxin inh 10.1 and Pf growth 48h inconclusive.
`CC(CN(C)C)CN1c2ccccc2CCc2ccccc21` (stereo not drawn) gave MARV entry inh 13µM*, Pf growth 96h inconclusive, Cycloheximide cs -4.5, Lassa entry inh inconclusive, Shiga toxin inh -13.2 and Pf growth 48h inconclusive.
Screening COc1cc(C(c2sc3nc(C)nn3c2O)N2CCN(c3ccccc3)CC2)cc(OC)c1OC (stereo not drawn) returned Pf growth 96h inconclusive, Cycloheximide cs -0.2, Shiga toxin inh 11.8 and Pf growth 48h inconclusive.
Screening C=Cn1c(C(=O)O)cc(CC)c1-c1ccccc1 returned MARV entry inh inconclusive, Pf growth 96h 1.47µM*, Cycloheximide cs 1.1, Lassa entry inh 4.5%, Shiga toxin inh -7.2 and Pf growth 48h 7.9%.
Screening O=c1oc2ccccc2cc1-c1nc(-c2cccs2)cs1 returned MARV entry inh 18.0%, Pf growth 96h 35.8%, Cycloheximide cs 13.7*, Lassa entry inh 15.8% and Shiga toxin inh 36.7.
`COc1ccccc1NC(=S)N(Cc1cccnc1)Cc1ccco1` gave MARV entry inh -17.7%[46.1 µM], Pf growth 96h -0.9%, Cycloheximide cs 13.5, Lassa entry inh -12.0%, Shiga toxin inh 31.4 and Pf growth 48h 11.7µM*.
`Cc1ccc(-c2noc(CCCC(=O)Nc3cccnc3)n2)cc1` gave MARV entry inh inconclusive, Pf growth 96h inconclusive, Cycloheximide cs 3.5, Lassa entry inh inconclusive, Shiga toxin inh 16.3 and Pf growth 48h inconclusive.
`CCc1sc(C(=O)Nc2cc(Cl)ccc2N2CCCCC2)cc1C` gave MARV entry inh 4.9%, Pf growth 96h 14.7µM*, Cycloheximide cs 1.7, Lassa entry inh 7.6% and Shiga toxin inh -15.0.
`Cc1cccc2c1N(CCCOc1ccccc1)C(=O)C2=O` gave MARV entry inh 0.9%, Pf growth 96h -22.4%, Cycloheximide cs -3.1, Lassa entry inh 1.2%, Shiga toxin inh 1.2 and Pf growth 48h -5.1%.
Screening CN(Cc1nc(Cc2cccc(F)c2)no1)CC1CCOCC1 returned MARV entry inh 2.7%[46.1 µM], Pf growth 96h 14.7µM*, Cycloheximide cs -1.1, Lassa entry inh 4.0%, Shiga toxin inh 2.0 and Pf growth 48h 2.0%.
`CC(Cc1ccccc1)NCc1ccccc1O` (stereo not drawn) gave MARV entry inh -2.2%[46.1 µM], Pf growth 96h inconclusive, Cycloheximide cs -2.5, Lassa entry inh 22.0%, Shiga toxin inh 19.5 and Pf growth 48h inconclusive.
`O=C1/C(=C/c2ccc3c(c2)OCO3)Oc2cc(OCC(=O)N3CCC[C@H]3C(=O)O)ccc21` gave Pf growth 96h -22.4%, Cycloheximide cs 8.2*, Shiga toxin inh 22.9 and Pf growth 48h 33.9%.
Nc1cc(-c2ccccc2)nn1S(=O)(=O)c1ccc(Br)cc1 was read as Pf growth 96h inconclusive, Cycloheximide cs 4.6 and Shiga toxin inh -7.7.
`COc1ccc(C(=O)NC(=S)NCC2CCCO2)cc1` (stereo not drawn) gave MARV entry inh inconclusive, Pf growth 96h 17.9%, Cycloheximide cs 41.5*, Lassa entry inh 3.4%, Shiga toxin inh 53.5* and Pf growth 48h 57.1%.
CN1CCN(CCOCCOc2ccc(Br)cc2Cl)CC1 was read as Pf growth 96h 143.3%, Cycloheximide cs 8.6, Shiga toxin inh 0.6 and Pf growth 48h -28.1%.
Screening O=C(NCc1ccncc1)C(=O)NCC(c1ccccc1)c1ccccc1 returned MARV entry inh 13.2%, Pf growth 96h 36.0%, Cycloheximide cs -2.4, Lassa entry inh 2.3%, Shiga toxin inh 1.3 and Pf growth 48h -25.5%.
CCOC(=O)c1sc(N)c(C(=O)Nc2ccccc2)c1C was read as Pf growth 96h 2.8%, Cycloheximide cs 27.0*, Shiga toxin inh 46.4* and Pf growth 48h 84.1%.
Screening Cc1ccc(C(=O)Nc2ccc(SC(F)F)cc2)s1 returned MARV entry inh -8.1%[14.2 µM], Pf growth 96h -13.7%, Cycloheximide cs 50.9*, Lassa entry inh inconclusive, Shiga toxin inh 108.9* and Pf growth 48h 115.1%.
Screening COC(=O)C1=C(C)N(c2ccccc2)C(=S)NC1c1ccccc1C(F)(F)F (stereo not drawn) returned MARV entry inh -20.3%, Pf growth 96h inconclusive, Cycloheximide cs -0.8, Lassa entry inh inconclusive, Shiga toxin inh -3.2 and Pf growth 48h 10.4µM*.
For COC(=O)c1ccc(NC(=O)c2sc3nc(-c4ccccc4)cn3c2C)cc1 the results were MARV entry inh inconclusive, Pf growth 96h 20.5%, Cycloheximide cs -2.0, Lassa entry inh inconclusive, Shiga toxin inh 18.3 and Pf growth 48h inconclusive.
Screening CCCCC1(C)NC(=O)c2c(C)sc(C(=O)OCC)c2N1 (stereo not drawn) returned MARV entry inh inconclusive, Pf growth 96h 8.28µM*, Cycloheximide cs -4.4, Lassa entry inh -4.1%, Shiga toxin inh -1.6 and Pf growth 48h inconclusive.
For N#Cc1cccc(S(=O)(=O)NCC(=O)NCCCc2ccccc2)c1 the results were MARV entry inh -6.2%, Pf growth 96h -7.8%, Cycloheximide cs -3.3, Lassa entry inh -12.6%, Shiga toxin inh -8.3 and Pf growth 48h -13.2%.
For COCCn1c(C)cc(C(=O)COC(=O)CNC(=O)c2ccccc2)c1C the results were MARV entry inh -7.3%[46.1 µM], Pf growth 96h 59.5%, Cycloheximide cs 60.7*, Lassa entry inh -17.9%, Shiga toxin inh 98.8* and Pf growth 48h 71.2%.
O=C(Nc1ccc(C2CC2(Cl)Cl)cc1)c1ccccc1Br (stereo not drawn) was read as MARV entry inh inconclusive, Pf growth 96h 0.928µM*, Cycloheximide cs 44.6*, Lassa entry inh inconclusive, Shiga toxin inh 56.6* and Pf growth 48h 64.7%.
For CCOC(=O)Cc1csc(N/N=C/c2ccc(C(F)(F)F)cc2)n1 the results were MARV entry inh -29.0%, Pf growth 96h 152.3%, Cycloheximide cs 22.3*, Lassa entry inh inconclusive, Shiga toxin inh 25.1 and Pf growth 48h 93.1%.
Screening COc1ccc(-c2[nH]c(-c3ccc(OC)c(OC)c3)nc2SCC(=O)Nc2ccccc2)cc1 returned MARV entry inh -13.9%[46.1 µM] and Lassa entry inh -11.5%[46.1 µM].
O=c1cc(-c2ccccc2)oc2ccc(Cl)cc12 was read as MARV entry inh -5.5% and Lassa entry inh inconclusive.
Screening CC(C)(C)OC(=O)NCCCC[C@H](NC(=O)c1[nH]cnc1C(=O)Nc1ccc(CNC(=O)OC(C)(C)C)cc1)C(=O)OC(C)(C)C returned Pf growth 96h 3.29µM*, Cycloheximide cs -3.2, Shiga toxin inh -2.8 and Pf growth 48h 3.29µM*.
